Drawing on PubChem BioAssay (NCI), this text covers growth for nine compounds.

Holding throughout (experiment): NCI-60 one-dose screen, 48 h (100 = growth as untreated, 0 = no growth, -100 = all killed)
Assay [1] concerns RPMI-8226 leukemia. As to conditions: 10 µM unless noted.
The test system of assay [2] is OVCAR-8 ovarian. As to conditions: 10 µM unless noted.
The test system of assay [3] is OVCAR-5 ovarian. As to conditions: 10 µM unless noted.
Assay [4] deals with OVCAR-4 ovarian. As to conditions: 10 µM unless noted.
In assay [5] the test system is SK-OV-3 ovarian. As to conditions: 10 µM unless noted.
In assay [6] the test system is IGROV1 ovarian. Conditions: 10 µM unless noted.
The test system of assay [7] is OVCAR-3 ovarian. Conditions: 10 µM unless noted.
In assay [8] the test system is HS 578T breast. Conditions: 10 µM unless noted.
Assay [9] concerns NCI/ADR-RES ovarian. Conditions: 10 µM unless noted.
The subject of assay [10] is T-47D breast. As to conditions: 10 µM unless noted.
Assay [11] relates to BT-549 breast. As to conditions: 10 µM unless noted.
The subject of assay [12] is MDA-MB-435 melanoma. As to conditions: 10 µM unless noted.
The subject of assay [13] is SW-620 colon. Conditions: 10 µM unless noted.
For assay [14], the system named is MCF7 breast. Conditions: 10 µM.
Assay [15] deals with HCT-116 colon. Conditions: 10 µM unless noted.
Assay [16] concerns HCC-2998 colon. Conditions: 10 µM unless noted.
Assay [17] deals with KM12 colon. Conditions: 10 µM unless noted.

This is part of a sample that, as a whole, favours compounds with a hit. Of some 83,000 tested, about 20% had one in any assay.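 Treatment: one concentration, 48 hours, 96-well format. Scoring: percent growth, with anything below 10 considered active.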 Unmarked numbers belong to inactive results. Calls of active or inactive are those of the source.

With `Brc1ccc(Nc2nc3ccccc3nc2Nc2ccc(Br)cc2)cc1`, the growth in [1] is -12.3% (active); in [2], -31.4% (active); in assay [3], 6.38% (active); in [4], 12.7%; in assay [5], -16.7% (active); in assay [6] it was 1.3% (active). In addition, the growth is -55.4% (active) in assay [7]; -1.34% (active) in assay [8]; 5.04% (active) in assay [9]; -4.85% (active) in assay [10]; -12.6% (active) in assay [11]; -60.2% (active) in [12]. In addition, the growth was -69.9% (active) in assay [13]; 1.16% (active) in [14]; -86.3% (active) in assay [15]; -56.5% (active) in [16]; -55.3% (active) in assay [17].
For `Oc1ccc(-c2nc(-c3ccc4oc5ccc(-c6[nH]c(-c7ccc(O)cc7)nc6-c6ccccc6)cc5c4c3)c(-c3ccccc3)[nH]2)cc1`, the growth was 19.8% in [1]; 72.8% in [2]; 74.3% in [3]; 52.9% in [4]; 87% in assay [5]; 34.1% in assay [6]. The growth in assay [7] is 43.6%; in assay [8], 66.8%; in assay [9], 72.3%; in [10], 46.8%; in assay [11], 57.2%; in [12], 43.5%. Also, the growth in assay [13] was 54.7%; in assay [14], 50.7%; in assay [15], 31.3%; in assay [16], 62.3%; in assay [17], 50.8%.
As to `Clc1ccc(Nc2nnc(-c3ccc4c(c3)OCO4)o2)cc1`, the growth is 91.1% in [1]; 94.2% in assay [2]; 104% in [3]; 102% in assay [4]; 102% in [5]; 101% in assay [6]. Further, the growth in assay [7] was 114%; in assay [8], 109%; in [9], 98.6%; in assay [10] it was 82.5%; in [11], 116%; in assay [12], 99.9%. Moreover, the growth in [13] is 102%; in assay [14], 93.4%; in assay [15], 96.7%; in [16], 98.6%; in assay [17], 99.5%.
Consider `Nc1ccc(-c2ccc(-c3ccccc3N)c3[nH]c4ccccc4c23)cc1`, for which the growth in [1] was 6.61% (active); in [2], 33.1%; in assay [3], 56.7%; in [4], 67.7%; in [5], 28.7%; in assay [6] it was 53.7%. Further, the growth in assay [7] was 19.4%; in [8], 40.7%; in assay [9], -6.69% (active); in assay [10] it was 15.2%; in assay [11], 53.2%; in assay [12], -58.9% (active). In addition, the growth in assay [13] is 29.5%; in [14], 19.6%; in assay [15], 22.6%; in assay [16], 42.1%; in assay [17] it was 23.6%.
Turning to `CN1C(=O)N(C)C2(c3ccccc3)OC(=S)NC12c1ccccc1` (stereo not drawn), the growth in assay [1] is 109%; in assay [2], 100%; in [3], 99.6%; in assay [4] it was 96.1%; in [5] it was 92%; in [6] it was 103%. Besides, the growth is 97.4% in [7]; 108% in [8]; 108% in assay [9]; 95.4% in assay [10]; 94.1% in assay [11]; 103% in assay [12]. For the same compound, the growth in assay [13] was 111%; in assay [14], 91.8%; in assay [15] it was 94.8%; in assay [16], 106%; in assay [17], 91.9%.
Consider `O=C1C(Cl)=C(NCc2ccco2)C(=O)c2ccccc21`, for which the growth in assay [1] is 38.9%; in assay [2], 93.7%; in assay [3] it was 116%; in assay [4], 85.4%; in assay [5], 115%; in assay [6], 57.6%. In addition, the growth in [7] was 84.6%; in assay [8], 89.6%; in assay [9], 84.6%; in assay [10], 69.1%; in [11], 103%; in [12], -38.4% (active). Moreover, the growth in assay [13] is 99.7%; in [14], 22%; in assay [15], 80.5%; in assay [16], 97.9%; in assay [17], 62.6%.
Turning to `CCN(CC)CCCNc1ccnc2cc3ccccc3cc12`, the growth is 74.2% in [1]; 60.1% in [2]; 84.7% in assay [3]; 77.4% in [4]; 72.4% in assay [5]; 81.2% in assay [6]. Moreover, the growth in assay [7] was 74.5%; in [8], 68.4%; in assay [9], 71.1%; in assay [10], 66%; in assay [11], 94.2%; in [12] it was 87.3%. Also, the growth in assay [13] was 83%; in [14], 81.7%; in assay [15], 60.1%; in assay [16], 78.7%; in [17] it was 80.8%.
With `COc1cc2cc3c(=O)n4c(cc5cc(OC)ncc54)c(=O)n3c2cn1`, the growth was 98% in [1]; 112% in assay [2]; 110% in [3]; 114% in [4]; 113% in assay [5]; 95.8% in [6]. The growth in assay [7] is 109%; in assay [8], 104%; in assay [9], 108%; in assay [10], 95.2%; in assay [11], 106%; in [12], 110%. Also, the growth in assay [13] is 105%; in [14], 95.4%; in assay [15], 100%; in assay [16], 106%; in assay [17], 105%.
For the compound `Nc1no[n+]([O-])c1-c1nnc2c(n1)-c1ccccc1C2=O`, the growth was 18.1% in assay [1]; 65.7% in [2]; 83.9% in [3]; -97.5% (active) in [4]; 111% in [5]; 82.6% in [6]. Moreover, the growth in [7] was -20.2% (active); in assay [8], 89%; in assay [9] it was 72.1%; in assay [10], 61%; in assay [11], 80.8%; in [12], 18.8%. The growth in [13] was 29.9%; in [14], -48.9% (active); in assay [15], 1.78% (active); in assay [16] it was 68.1%; in assay [17], 73.1%.
